In the library only some 2.4% were active in any assay of this set; here they are far more common.
D2 PAM-1 = positive allosteric modulators of human D2 dopamine receptor | P14416 | HEK293 T-REx D2, calcium flux, EC20 dopamine potentiation | potentiation, % at 10 µM | 340,000 tested, 0.34% active | AID 485347;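 active = potentiation over 3 SD above the plate norm, cut at about 30% in these data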; note: 0% is about no effect
Target sequence (P14416 whole entry, looked up): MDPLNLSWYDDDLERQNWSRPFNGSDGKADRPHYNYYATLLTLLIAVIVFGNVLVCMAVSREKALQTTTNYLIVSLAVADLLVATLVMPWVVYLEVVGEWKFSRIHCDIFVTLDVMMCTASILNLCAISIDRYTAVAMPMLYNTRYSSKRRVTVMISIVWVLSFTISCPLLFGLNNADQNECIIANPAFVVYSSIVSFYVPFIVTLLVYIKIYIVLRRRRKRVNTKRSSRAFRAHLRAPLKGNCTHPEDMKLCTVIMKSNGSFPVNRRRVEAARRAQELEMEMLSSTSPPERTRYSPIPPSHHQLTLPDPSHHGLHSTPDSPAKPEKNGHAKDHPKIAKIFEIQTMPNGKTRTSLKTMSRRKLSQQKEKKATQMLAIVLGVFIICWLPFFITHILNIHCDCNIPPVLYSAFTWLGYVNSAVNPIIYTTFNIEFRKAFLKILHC
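Tetracycline-induced HEK293 T-REx cells force-coupled to calcium signalling expressed D2; compounds were pin-added after a 10 s baseline, read kinetically 180 s, then an EC20 dopamine challenge followed with a further 180 s calcium read.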
D2 ag-1 = human D2 receptor agonism in beta-arrestin assay; activation, % (no concentration beside the values); 360,000 tested, 0.084% active; AID 624465; DiscoveRx PathHunter D2 beta-arrestin, luminescence, 90 min; 100% = 57 uM dopamine signal; in the data active = activation above about 40%; inconclusive = between about 15% and that limit
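DiscoveRx PathHunter D2 beta-arrestin cells (2,100/well) attached overnight, then compound-stimulated 90 min at 37 C in HBSS/10 mM HEPES/0.1% Tween-20 buffer; beta-galactosidase complementation read by luminescence after 1 h at ambient temperature. Dopamine 57 uM final (EC100) as control.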
D2 PAM-2 = potentiates the human D2 dopamine receptor allosterically; P14416; DiscoveRx D2 beta-arrestin cells, luminescence, 90 min; 100% = 57 uM dopamine signal; potentiation, % (concentration not given with the values); 360,000 tested, 0.23% active; AID 624464; in the data active = potentiation above about 50%; inconclusive = mostly about 30% to 49%
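PathHunter D2 cells, attached overnight at 37 deg C, received compound in DMSO plus dopamine at EC20 (50 nM final) for 90 min at 37 deg C. Beta-arrestin recruitment was read as luminescence after 1 h with detection reagent at ambient temperature.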
D2 ag-2 = D2 dopamine receptor (human) agonism | P14416 | HEK293 T-REx D2 cells, calcium flux agonist mode | activation, % at 2 µM | 340,000 tested, 0.53% active | AID 485358;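 active = activation over 3 SD above normal in the single-dose calcium agonist read, cut at about 30% in these data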; note: 0% is about no effect
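Tetracycline-induced HEK293 T-REx cells with force-coupled D2 receptor, plated overnight at 30 C, loaded with no-wash calcium dye. After a 10 s baseline, compound was pin-added and calcium flux read kinetically for 180 s; calcium rises flagged agonists.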
D2 antagonist = antagonizes the human D2 dopamine receptor. P14416. HEK293 TREx D2 cells, calcium flux, dopamine EC80. inhibition, % at 10 µM. 340,000 tested, 2% active; in the data active = inhibition above about 30%; inactive = below that, where a call was filed; note: 0% is about no effect
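Tetracycline-induced HEK293 TREx cells expressing D2 receptor forced-coupled to calcium signalling, loaded with no-wash calcium dye. Compounds added and calcium flux read 180 s, then dopamine added at EC80 and read a further 180 s.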
* marks the source's active call; other numbers are inactive results; ? = inconclusive; · = no result shown.

SMILES | D2 PAM-1 | D2 ag-1 | D2 PAM-2 | D2 ag-2 | D2 antagonist
CCOc1ccc2[nH]c3c(NCCOC)ncnc3c2c1 | 31* | -7 | 12 | -2 | -10
Cc1c(Br)c([N+](=O)[O-])nn1C(C)C(=O)Nc1ccc2c(c1)OCO2 (stereo not drawn) | 4 | -2 | -13 | 0 | 40*
Cc1cc(C)c2c(-n3cccc3)c(C(=O)NCCc3ccccc3)sc2n1 | -6 | · | · | -1 | ·
CCNC(=O)C1CCCN(Cc2ccc(C)c3ccccc23)CC1 (stereo not drawn) | · | -4 | -10 | · | ·
Cc1ccccc1-n1nnnc1SCC(=O)c1c(N)n(C)c(=O)n(C)c1=O | 12 | 1 | -2 | 10 | 18
CN(C)c1ccc(O)c2c1CC1CC3C(N(C)C)C(=O)C(C(N)=O)=C(O)[C@@]3(O)C(=O)C1=C2O (stereo partly drawn) | · | -3 | 0 | · | ·
Cc1cc(N2CCCC2)ccc1/C=C1\NC(=S)N(C)C1=O | -7 | -1 | -5 | 36* | 10
CCc1ccc(C2CC(=O)c3c([nH]c(C(=O)OC4CCCC4)c3C)C2)cc1 (stereo not drawn) | 3 | · | · | 1 | ·
COc1ccc(C2=C(N3CCN(c4cccc(C)c4C)CC3)c3ccccc3C2=O)cc1 | -4 | · | · | 0 | ·
COc1ccc(-n2nc([N+](=O)[O-])c(=NCc3ccc4c(c3)OCO4)n2O)cc1 | -12 | ? | 122* | -1 | -1
CC1CCCC(C)N1CCCNC(=O)Cn1ncc2c([nH]c3ccccc32)c1=O (stereo not drawn) | -3 | 1 | -9 | 0 | 8
Cc1nnc(N/N=C/c2cccc(C(F)(F)F)c2)n1N | -8 | 0 | -3 | 19 | -17
O=[N+]([O-])c1ccccc1NCCNS(=O)(=O)c1ccc(Cl)cc1 | -2 | -4 | -15 | 2 | 34*
CC1CCCN(c2nc3c(c(=O)[nH]c(=O)n3C)n2CCSc2nc3ccccc3o2)C1 (stereo not drawn) | 12 | -3 | -3 | 1 | 6
CC(C)(C)Cn1c(=O)[nH]c(=O)c2cc([N+](=O)[O-])cnc21 | -1 | -2 | -6 | -1 | 35*
CCC(=O)Nc1sc2c(c1C(N)=O)CCN(Cc1ccccc1)C2 | -4 | -5 | -13 | 55* | 38*
OC(COc1c(F)cc(Br)cc1F)CN1CCc2ccccc2C1 (stereo not drawn) | -33 | -3 | -77 | -1 | 65*
COc1ccc(-c2onc(C)c2C)cc1S(=O)(=O)NCc1ccco1 | 0 | · | · | -1 | ·
CCOc1cc(CNCc2ccccc2)ccc1OCc1ccc(Cl)cc1 | · | -9 | -11 | · | ·
CC(=O)N1CCCc2cc(S(=O)(=O)NC(C(=O)NCc3ccc(C)cc3)C(C)C)ccc21 (stereo not drawn) | 46* | -3 | -8 | 1 | -4
COc1ccccc1CCN1CCCC(CN(C)C(=O)c2ccoc2)C1 (stereo not drawn) | -11 | -2 | -27 | 0 | 42*
CC(C)OCc1cc(CN2CCN(c3cccc(C(F)(F)F)c3)CC2)c(O)c2ncccc12 | 8 | · | · | -1 | ·
COc1ccc(NS(=O)(=O)c2cc3[nH]c(=O)c(=O)[nH]c3cc2C)cc1OC | -1 | · | · | 0 | ·
CCN(CC)C(=O)C1CC(c2ccc(OC)cc2)=NO1 (stereo not drawn) | 9 | -2 | -20 | -1 | 31*
O=C1N(Cc2ccccc2F)c2ccccc2C12OCCCO2 | 40* | -3 | -12 | 0 | -4
O=C(CSc1oc(-c2ccco2)nc1S(=O)(=O)c1ccc(Br)cc1)c1ccccc1 | 10 | · | · | 0 | ·
Cc1ccc(S(=O)(=O)N2CCCCC2)cc1NC(=O)COC(=O)C1=COCCO1 | 38* | -1 | -5 | 1 | 12
Cc1cccc(S(=O)(=O)c2cn(Cc3ccc(F)cc3)c3cc(N4CCOCC4)c(F)cc3c2=O)c1 | · | · | · | 2 | ·
O=C1/C(=C/c2ccc(N3CCCC3)cc2)NC(=S)N1C1CC1 | -12 | -1 | -16 | 48* | -20
CCOCCCNS(=O)(=O)c1ccc2c(c1)OCCO2 | -1 | 0 | -3 | 0 | -1

Screening data from PubChem BioAssay.
